Results as given in PubChem BioAssay AID1851 (National Center for Advancing Translational Sciences (NCATS), 2009).
The whole screen tested about 16,000 compounds, of which about 5,100 (32%) were called active. Roughly 25% stayed inconclusive and do not appear here. Some of the results follow. A number with no mark means an inactive call. The call rests on the fitted dose curve; in most records, active means well fitted curve in the direction sought with a large enough effect; inconclusive means small, poorly fitted or top-dose-only effect, or effect the other way; inactive means no such curve, though single readings can be large or run the other way.
On the % scale 0 is the no-effect control and ±100 the full control effect.

Each compound was assayed against Cytochrome P450 3A4 (Homo sapiens) (UniProt P08684) (assay: Cytochrome panel assay with activity outcomes). Settings: recombinant CYP, pro-luciferin dealkylation, luminescence, p450-cyp3a4; series mostly up to 57.1 µM; activity, negative = inhibition: at the top concentration.
Chain of Cytochrome P450 3A4 (Homo sapiens) (P08684 whole entry, looked up): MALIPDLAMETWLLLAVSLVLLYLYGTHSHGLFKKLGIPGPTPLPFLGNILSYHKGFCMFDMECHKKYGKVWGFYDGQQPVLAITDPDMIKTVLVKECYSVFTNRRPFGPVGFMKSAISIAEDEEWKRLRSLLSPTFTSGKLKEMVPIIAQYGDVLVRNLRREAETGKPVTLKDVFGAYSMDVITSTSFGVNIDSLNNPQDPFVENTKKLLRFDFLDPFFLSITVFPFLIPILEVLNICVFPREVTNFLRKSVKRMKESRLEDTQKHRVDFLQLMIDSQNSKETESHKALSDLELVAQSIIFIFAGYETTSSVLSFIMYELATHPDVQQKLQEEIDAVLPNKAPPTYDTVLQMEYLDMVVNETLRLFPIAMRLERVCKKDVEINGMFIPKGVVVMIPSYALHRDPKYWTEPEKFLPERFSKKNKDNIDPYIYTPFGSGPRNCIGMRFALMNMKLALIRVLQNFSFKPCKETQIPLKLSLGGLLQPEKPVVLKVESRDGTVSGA
`COc1ccc(Oc2ncc3nc(C)c(=O)n(Cc4cccs4)c3n2)cc1` was tested, and the AC50 was 3.16 µM (active).
With `O=C(NCc1n[nH]c(=S)n1-c1cccc(Cl)c1)c1ccc(S(=O)(=O)N2CCCC2)cc1` the AC50 was 4.47 µM (active).
With `CCOC(=O)NNc1nncc2ccccc12` the “activity, negative = inhibition” value was 3.81% [at 25.6 µM].
`Cn1c(=O)n(CCC(=O)O)c2ccccc21` was tested, and the “activity, negative = inhibition” value was -1.84%.
With `Cc1ccccc1CS(=O)(=O)CCC(=O)NCCCN1CCN(c2ccccc2F)CC1` the AC50 was 11.2 µM (active).
`C[C@@H](CSC(=N)N)C(N)=O` showed an activity, negative = inhibition of -8.21% [at 11.4 µM].
In the case of `N[C@@H](CS(=O)O)C(=O)O`, the “activity, negative = inhibition” value was -3.74%.
For `COc1cccc(C(=O)NCCN2CCOCC2)c1`, the “activity, negative = inhibition” value was -9.86%.
In the case of `Cc1ccc2c(c1)/C(=N/OC(=O)c1ccc(F)cc1)CCS2`, the “activity, negative = inhibition” value was 24.5%.
With `O=C(CSc1c[nH]c2ccccc12)N1CCOCC1` the AC50 was 15.8 µM (active).
`CCCCn1c(SC(C)C(N)=O)nc2cc(C(=O)OC)ccc2c1=O` (centres undefined) was tested, and the “activity, negative = inhibition” value was -24%.
For `CC(=O)NCCNc1nc(-c2cccc(NS(C)(=O)=O)c2)nc2ccccc12`, the AC50 was 15.8 µM (active).
For `CN(C)C(=O)c1ccc(-c2ccc3ncnc(NC4CCNCC4)c3c2)cc1`, the “activity, negative = inhibition” value was -8.67%.
In the case of `Nc1cc(-c2nn[nH]n2)ccc1F`, the “activity, negative = inhibition” value was -28.5%.
With `CN(Cc1ccco1)c1ncncc1-c1ccccc1Cl` the AC50 was 0.501 µM (active).
For `CN1C[C@H](c2ccccc2)C(O)([C@]2(c3ccccc3)CN(C)C[C@@H](c3ccccc3)C2=O)[C@H](c2ccccc2)C1` (some centres undefined), the activity, negative = inhibition was -0.704% [at 11.4 µM].
In the case of `CC/C(O)=C(\C#N)c1nnc2n1CCCCC2`, the “activity, negative = inhibition” value was 9.11%.
In the case of `Cc1ccccc1C(=O)c1c[nH]c(C(=O)NCC2CCCO2)c1` (centres undefined), the activity, negative = inhibition was 2.67% [at 11.4 µM].
For `COc1ccc(C(=O)Nc2ccc(Cl)cn2)cc1Cl`, the AC50 was 28.2 µM (active).
In the case of `COc1cc(/C=N/O)cc(Br)c1OCc1ccc(Cl)cc1`, the AC50 was 15.8 µM (active).
In the case of `FC(F)(F)c1cc(-c2ccco2)nc(NCc2cccs2)n1`, the AC50 was 25.1 µM (active).
`COc1ccc(C(=O)Nc2ccc(S(=O)(=O)N3CCOCC3)cc2)cc1OC` was tested, and the “activity, negative = inhibition” value was 3.48%.
In the case of `COc1ccc(/C=C(/C#N)C(=O)Nc2cc(C)ccc2C)cc1C(=O)O`, the “activity, negative = inhibition” value was -6.61%.
In the case of `COc1ccc(NC(=O)CCNS(=O)(=O)c2ccc3c(c2)CCC(=O)N3)cc1`, the AC50 was 15.8 µM (active).
`CCOc1ccc(Cc2nc(C)c(CC(=O)N3CCOCC3)c(=O)[nH]2)cc1` was tested, and the activity, negative = inhibition was 1.75% [at 11.4 µM].
`Cn1c(SCC(=O)N/N=C/C=C\c2ccco2)nc2ccccc21` was tested, and the activity, negative = inhibition was 9.61% [at 2.29 µM].
For `C=CCNC(=O)CC(=O)N/N=C/c1cccc(Br)c1`, the “activity, negative = inhibition” value was -26.1%.
In the case of `O=C(Nc1cccn(Cc2ccc(F)cc2)c1=O)NC1CCCCC1`, the AC50 was 15.8 µM (active).
In the case of `CN(C)c1nc(-c2cccnc2)nc2ccccc12`, the AC50 was 7.94 µM (active).
`CC(=O)Nc1ccc(OC[C@@H](O)CNC(C)C)cc1` was tested, and the AC50 was “inactive”.
`CN(C)C(=O)c1ccc(-c2ccc3ncnc(N4CCNCC4)c3c2)cc1` was tested, and the “activity, negative = inhibition” value was -29.4%.
In the case of `O=C(c1cnccn1)N1CCC[C@@]2(CCN(c3ccncc3)C2)C1`, the AC50 was 3.16 µM (active).
Compound `O=C(CN(Cc1ccccc1)S(=O)(=O)c1ccc2c(c1)OCCO2)N/N=C/c1ccc(F)cc1` has an activity, negative = inhibition of 0.145% [at 2.29 µM].
`O=C(Nc1c(C(=O)N2CCOCC2)cnn1-c1ccccc1)c1ccco1` was tested, and the “activity, negative = inhibition” value was -5.43%.
In the case of `COc1cccc(C=NC=Nc2cccc(OC)c2)c1`, the AC50 was 20 µM (active).
With `COc1ccc(CO/N=C/c2c(C)[nH]c(=O)[nH]c2=O)cc1` the “activity, negative = inhibition” value was -11.9%.
`O=C(O)C(Sc1ccc(Cl)cc1)Sc1ccc(Cl)cc1` showed an activity, negative = inhibition of 12.3% [at 11.4 µM].
In the case of `O=C(/C=C/c1ccccc1)N1CCN(Cc2nc3ccccc3c(=O)[nH]2)CC1`, the “activity, negative = inhibition” value was -25.9%.
Work on `C[C@H](CN(C)C)C(O)(c1ccccc1)c1ccccc1` yielded an activity, negative = inhibition of -14.1% [at 11.4 µM].
With `C[N+](C)(C)CCOC(N)=O` the AC50 was “inactive”.
For `c1csc(CNc2nc(-c3ccoc3)nc3ccccc23)c1`, the AC50 was 7.94 µM (active).
For `O=C(Nc1cccc(OC(=O)c2cccnc2)c1)c1cccnc1`, the activity, negative = inhibition was -4.22% [at 2.29 µM].
For `Cc1ccc(C)c(-c2cc(C(=O)Nc3sc(C)c(C)c3C(N)=O)c3ccccc3n2)c1`, the AC50 was 2.82 µM (active).
With `CCCc1nc(SCC(=O)NNC(=O)C2CCCCC2)c2ccccc2n1` the AC50 was 3.55 µM (active).
With `C=CC[C@@H]1C=C[C@H](O/N=C(\C)CCN2CCCCc3nc(C)c(C)cc32)[C@H](CO)O1` the AC50 was 3.98 µM (active).
`COc1cccc(-c2cc(NCc3cccs3)ncn2)c1` was tested, and the AC50 was 7.94 µM (active).
`COc1ccc(N2C(N)=NC(N)=NC2(C)C)cc1` was tested, and the “activity, negative = inhibition” value was 8.11%.
Work on `Cc1cc2ccc(OC(=O)c3ccc(N=C(N)N)cc3)cc2oc1=O` yielded an activity, negative = inhibition of -27.2% [at 11.4 µM].
In the case of `CN1CCN(c2ncc3nc(-c4cn(C)c5ccccc45)c(=O)n(-c4ccccc4)c3n2)CC1`, the AC50 was 25.1 µM (active).
With `COc1ccc(OC)c(N(CC(=O)N2CCc3ccccc3C2)S(C)(=O)=O)c1` the “activity, negative = inhibition” value was 7.06%.
`NCCNCC1CCNCC1` gave an activity, negative = inhibition of -29.4% [at 11.4 µM].
In the case of `CCC(NC(=O)C1(C)CC1(Br)Br)c1ccc(C)cc1` (centres undefined), the AC50 was 3.98 µM (active).
In the case of `Cc1ccc(C)c(N/C(N)=N/c2nc(C)cc(C)n2)c1`, the “activity, negative = inhibition” value was -18.9%.
For `CN(C)c1ccc(-c2noc(C3CCN(S(=O)(=O)c4cccc(C(=O)O)c4)CC3)n2)cc1`, the “activity, negative = inhibition” value was -21.2%.
For `O=c1c(-c2nnc(SCc3ccc(Cl)cc3Cl)o2)cccn1Cc1ccccc1`, the AC50 was 22.4 µM (active).
With `Cc1ccc(N(C(C)C(=O)Nc2cc(Cl)ccc2Oc2ccccc2)S(C)(=O)=O)cc1` (centres undefined) the AC50 was 4.47 µM (active).
In the case of `N#CCCn1c(=O)cnc2cnc(Oc3ccccc3)nc21`, the “activity, negative = inhibition” value was -17.2%.
For `CCSC1=C(C#N)C2(CCCCC2)C(C#N)=C(N)N1`, the AC50 was 8.91 µM (active).
In the case of `Cc1noc(C)c1-c1cncnc1Nc1ccccc1`, the AC50 was 3.16 µM (active).
`Cc1cc(=O)oc2cc(O)c(CN(C)CC(=O)O)cc12` was tested, and the activity, negative = inhibition was -2.73% [at 11.4 µM].
In the case of `Cc1ccc2nc(Cc3ccc(N)cc3)[nH]c2c1`, the AC50 was 1.78 µM (active).
Compound `Cc1ccc(-n2cnc(=O)c3cccnc32)cc1` has an activity, negative = inhibition of -3.53% [at 2.29 µM].
For `O=C(O)COc1c(Cl)cc(Cl)c2cccnc12`, the activity, negative = inhibition was -9.36% [at 11.4 µM].
In the case of `COCC1C2CC[C@H]3C(OCc4ccc(F)cc4C(F)(F)F)OC[C@]4(C)[C@H]3C2=C(CN4C(=O)OC(C)(C)C)[C@H](C)C1COC` (some centres undefined), the AC50 was 15.8 µM (active).
